# Measurements as given in PubChem BioAssay AID493131 (Broad Institute, 2011).
# The whole screen tested about 340,000 compounds, of which about 3,300 (0.97%) were called active. Only a selection was taken, and actives are over-represented in it overall. Values without a mark were called inactive.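 Rule for the calls: active = mean activation above about 17%, with every replicate also reaching it (limit read from the data, passing the limit was not always enough); inconclusive = only one of the two conditions met; inactive = the rest.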
# Target: Protein FosB (Mus musculus) (UniProt P13346)
# Sequence (P13346 whole entry, looked up): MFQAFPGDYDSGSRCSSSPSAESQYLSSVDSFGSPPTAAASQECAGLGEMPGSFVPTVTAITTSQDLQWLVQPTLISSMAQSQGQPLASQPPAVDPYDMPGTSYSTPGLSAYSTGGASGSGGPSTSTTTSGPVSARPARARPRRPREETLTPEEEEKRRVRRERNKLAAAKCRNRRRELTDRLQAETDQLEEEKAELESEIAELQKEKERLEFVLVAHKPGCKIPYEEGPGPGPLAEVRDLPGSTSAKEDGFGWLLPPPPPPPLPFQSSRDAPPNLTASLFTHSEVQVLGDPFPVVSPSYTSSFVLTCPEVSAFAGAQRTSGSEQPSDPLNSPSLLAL
# Experiment: activators of delta FosB homodimer, primary screen, biochemical, fluorescence polarization, TAMRA-CDK5 oligo, single point (AID 493131);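 note: fluorescence polarization rise as delta FosB binds a TAMRA Cdk5 AP-1 oligo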
# Settings: purified delta FosB, at 25 µM, stronger effect = higher value, percent of positive-control signal above neutral wells
row,Compound,activation
1,COc1ccc(CNC(=O)C(C)n2nc(C)c3c(C)n(-c4ccccc4)nc3c2=O)c(OC)c1 (configuration not stated),-16.4%
2,Cc1ccc(OS(=O)Nc2cccc3nccnc23)cc1 (configuration not stated),-0.877%
3,COc1ccc(S(=O)(=O)N(CC(=O)N/N=C/c2ccc(C(=O)O)cc2)Cc2ccccc2)cc1OC,-11.9%
4,O=C(/C(=C/c1cccc(Cl)c1)c1nc2ccccc2[nH]1)c1ccccc1,0.879%
5,CCn1nc(C)c(/C=N/NC(=O)Cc2ccc(Cl)cc2)c1C,-5.48%
6,COC(=O)CNC(=O)c1ccc(OC2CCN(C(=O)C3CC3)CC2)cc1,4.73%
7,Cc1nn(C)cc1S(=O)(=O)N1CCN(c2ccc(F)cc2)CC1,-3.96%
8,COc1ccc(CC(=O)Nc2ccc(C(=O)NC(C)(C)C)cc2)cc1,35.1% (active)
9,Cc1cccc(-n2nc3c(c2NC(=O)c2cc4ccccc4o2)CS(=O)(=O)C3)c1,-22.1%
10,COc1ccc(S(=O)(=O)N2CCC(C(=O)NCCC(=O)NCc3cccc(OC)c3)CC2)cc1,-3.09%
11,Cc1nnc(NC(=O)Nc2ccc(Cl)c(Cl)c2)s1,28.8% (active)
12,COc1ccc(Cn2c(=S)[nH]c3cc(C(=O)NCCCN4CCOCC4)ccc3c2=O)cc1,-7.8%
13,COc1ccc(C2C(C(=O)Nc3ccccc3OC)=C(C)Nc3nnnn32)c(OC)c1 (configuration not stated),-2.93%
14,COc1ccc(C(CNC(=O)c2ccc(S(=O)(=O)Nc3ccccc3F)cc2)N(C)C)cc1 (configuration not stated),1.38%
15,O=C(Nc1nnc(Cc2ccccc2)s1)c1cnccn1,-3.57%
16,O=C(Nc1ccc(N2CCN(C(=O)c3cccs3)CC2)cc1)c1cccnc1Cl,-0.363%
17,O=c1[nH]snc1-c1c(Cl)cccc1Cl,-3.4%
18,COc1cc(C(=O)N2CCN(C/C=C/c3ccccc3)CC2)cc(OC)c1C,-7.31%
19,Cc1ccc(NC(=O)COC(=O)CCc2nc3ccccc3n2-c2ccccc2)c(C)c1,-3.49%
20,COc1ccc2nc(/N=C(\N)NC(=O)Nc3ccccc3)nc(C)c2c1,52.1% (active)
21,COc1ccccc1CC(=O)Nc1ccc(S(=O)(=O)N2CCCC2)cc1,-8.89%
22,COCCNC(=O)c1snc2ccc(Cl)cc12,-8.32%

row,Compound,activation
1,Cc1ccc(NC(=O)C(CC(=O)O)C2CCCO2)c(C)c1 (configuration not stated),-0.253%
2,O=C(NCc1ccc2c(c1)OCO2)c1cc([N+](=O)[O-])ccc1N1CCOCC1,5.71%
3,Cc1cccc(C)c1NC(=O)c1ccc(CN2CCc3ccccc3C2)cc1,5.39%
4,C[N+](C)(CCCCCC[N+](C)(C)CCCN1C(=O)c2cccc3cccc(c23)C1=O)CCCN1C(=O)c2cccc3cccc(c23)C1=O,85% (active)
5,COc1ccc(NS(=O)(=O)c2ccc(NC(=O)c3ccc(N(C)S(C)(=O)=O)cc3)cc2)cc1,43.3% (active)
6,COc1ccc(OC)c(CNC(=O)Cn2nc(C)c3c(C)n(-c4ccc(C)cc4)nc3c2=O)c1,113% (active)
7,COc1cccc(OCc2cc(/C=N/NC(=O)c3nc(Cl)c(Cl)c(N)c3Cl)ccc2OC)c1,59.2% (active)
8,O=C(N/N=C/c1ccco1)c1ccc(NC(=O)C2CC2)cc1,31.9% (active)
9,CCn1c(=O)c2cc(C(=O)Nc3cccc(C(C)=O)c3)sc2c2ccccc21,73.2% (active)
10,Cc1cccc([C@@H]2[C@@H]3C(=O)N(Cc4ccccc4)C(=O)[C@@H]3[C@]3(Cc4ccc(Cl)cc4)C(=O)N(c4cccc(Cl)c4)C(=O)N23)c1,-7.94%
11,O=C(NC1CCCCC1)n1c(=O)oc2cc(S(=O)(=O)N3CCCCC3)ccc21,3.88%
12,O=C(Nc1ccc(S(=O)(=O)Nc2ccccn2)cc1)c1ccccc1,-2.22%
13,CN(CC(O)COc1ccc(S(=O)(=O)N2CCOCC2)cc1Cl)C1CCCCC1 (configuration not stated),-9.15%
14,COc1ccc(S(=O)(=O)N2CCCCC2)cc1NC(=O)c1cc([N+](=O)[O-])ccc1N1CCOCC1,5.22%
15,O=C(Cc1ccc(Br)cc1)NCCN1CCOCC1,7.04%
16,COc1ccc(CCN(Cc2cc3cccc(C)c3[nH]c2=O)C(=O)N2CCCC2)cc1OC,-15.7%
17,CC(=O)Nc1ccc(C(=O)CSc2nnc(Cc3ccccc3)o2)cc1,32.2% (active)
18,COc1ccccc1NC(=O)Nc1nnc(Cc2ccc(F)cc2)s1,-2.06%
19,O=C(COC(=O)c1ccc(S(=O)(=O)N2CCc3ccccc3C2)cc1)NC(=O)NCc1ccco1,61.2% (active)
20,Cc1cc(=O)oc2cc(OC(C)C(=O)Nc3ccc(N4CCOCC4)cc3)ccc12 (configuration not stated),14.2%
21,COc1ccc(-n2cnnc2SCC(=O)Nc2cccc([N+](=O)[O-])c2)cc1,9.7%
22,NC(=O)c1cc(S(=O)(=O)N2CCCC2)ccc1OCc1ccc(F)cc1,-1.72%

row,Compound,activation
1,O=C(NCCOc1ccccc1F)Nc1ccc(Br)cc1,-2.98%
2,CCc1cccc(NC(=O)COC(=O)c2cc(=O)c3ccccc3o2)c1,-5.91%
3,CN(C(=O)COC(=O)c1ccc(Br)o1)c1c(N)n(Cc2ccccc2)c(=O)[nH]c1=O,5.25%
4,COc1ccc(CCN2C(=O)CC(N3CCC(C(N)=O)CC3)C2=O)cc1OC (configuration not stated),-2.97%
5,O=C(NN=Cc1ccccc1)c1ccccc1,-3.35%
6,COc1ccc(NC(=O)Cn2nnc(C(=O)NCCc3ccc(OC)c(OC)c3)c2N)cc1,-1.69%
7,Cc1ccccc1-c1nc(CS(=O)(=O)CC(=O)N2CCc3ccccc3C2)c(C)o1,-5.6%
8,COc1ccc(C(=O)Nc2c(N)nc(SCC(=O)N3CCC(C)CC3)[nH]c2=O)cc1OC,-3.09%
9,NC(=O)NC(=O)CSc1nc2cc([N+](=O)[O-])ccc2n1-c1cccc(C(F)(F)F)c1,20.9% (active)
10,O=C(NCC1CCCCC1)NCC1CCCCC1,-3.89%
11,O=C(Cc1ccc(Cl)cc1)c1ccccc1,-2.82%
12,CCc1ccc(CNC(=O)C2CC(=O)N(CCc3ccc(C)cc3)C2)cc1 (configuration not stated),-3.6%
13,COc1cccc(/C=N/NC(=O)c2[nH]nc3c2CCc2ccccc2-3)c1O,76.1% (active)
14,O=C(Cn1cc(-c2nnnn2-c2ccc(Cl)cc2)c(=O)c2ccccc21)c1ccccc1,114% (active)
15,O=C(Nc1ccc2ccccc2c1)/C(=C\c1ccc2c(c1)OCO2)NC(=O)c1ccco1,5.94%
16,CC(=O)Nc1sc2c(c1C(c1cccc(F)c1)N1CCN(CCO)CC1)CCCC2 (configuration not stated),-12.2%
17,Cc1ccc(OCC(=O)NCCCNC(=O)c2cccnc2)cc1C,2.57%
18,COc1cc(C2C(C(=O)Nc3ccccc3OC)=C(C)Nc3ncnn32)ccc1O (configuration not stated),-9.43%
19,COc1ccc(OC)c(C(=O)c2ccc(Cl)cc2)c1,6.81%
20,CC(=O)Nc1ccc(NC(=O)COc2ccccc2C(=O)Nc2cccc(Cl)c2Cl)cc1,26% (active)
21,Nc1nnc(SCC(=O)OCc2ccc(Cl)c(Cl)c2)s1,-5.37%
22,Cc1cccc(C)c1NC(=O)C1(C)c2cccc[n+]2CC(=O)N1Cc1cccs1 (configuration not stated),-6.06%

row,Compound,activation
1,CN(CC(=O)Nc1ccc(Cl)cc1)C(=O)c1ccc(COc2ccccc2)cc1,-1.5%
2,COc1cccc(CNC(=O)c2nnn(CC(=O)Nc3cc(Cl)ccc3C)c2N)c1,70.5% (active)
3,CCC(CO)Oc1cc(NC(=O)c2cccc(F)c2)c2ncn(C(C)C)c2c1 (configuration not stated),7.98%
4,Cc1cccc(C(=O)Nc2ccccc2-c2nnn(CC(=O)Nc3ccc4c(c3)OCCO4)n2)c1,20.1% (active)
5,CC(=O)c1cccc(-c2ccc(CN3C(CC(C)C)C(=O)N(Cc4cn(CC5CCCCC5)nn4)CCS3(=O)=O)cc2)c1 (configuration not stated),-19.5%
6,C=CCC(NCc1ccco1)c1ccc(OC)cc1 (configuration not stated),-0.535%
7,COC(=O)c1cc(OC)c(OC)cc1NC(=O)CSc1ccc(C)cc1,-0.589%
8,CC(C)C[C@H]1CN([C@@H](CC(C)C)CN2CCC[C@@H]2CN2C(=O)C(=O)NC[C@@H]2Cc2ccccc2)C(=O)C(=O)N1CCc1ccccc1,-16%
9,C#CCOCCOCCOCCNc1nc(N2CCN(C(=O)[C@H](CCC(=O)O)n3cc(CN)nn3)CC2)nc(N2CCN(C(=O)[C@H](CCC(=O)O)n3cc(CN)nn3)CC2)n1,-0.339%
10,CCCc1nnc(SCC(=O)Nc2ccc(C(=O)OCC)cc2)o1,-7.89%
11,O=C(NN=Cc1ccccc1O)NN=Cc1ccccc1O,8.66%
12,COc1ccc(-n2cnc3cc(NCc4ccco4)ccc32)cc1,-0.508%
13,Cc1ccc(Cn2nnc3c(=O)n(CC(=O)N4CCCCC4)cnc32)cc1,3.79%
14,Cc1nnnn1/C(=C\c1ccccc1)C(=O)OCC(=O)N1CC2(C)CC1CC(C)(C)C2 (configuration not stated),-16.8%
15,C#Cc1ccc([C@@H]2C=C(C(=O)O)O[C@H](OCCCCO)C2)cc1,-5.67%
16,CCOc1cc(CO)ccc1OCC(=O)N1CCCCC1,-0.227%
17,CN(C)C(=O)CSc1n[nH]c(-c2ccco2)n1,7.7%
18,Cc1[nH]c2c(C(=O)N3CCCC(CCC(=O)NCc4ccccc4F)C3)cccc2c1C (configuration not stated),-10%
19,COc1ccc2c(CC(=O)Nc3nnc(C4CC4)s3)coc2c1,-0.902%
20,Cc1nnc(NC(=O)c2ccc3nccnc3c2)s1,1.3%
21,O=C(CCc1ccccc1)Nc1ccc(NC(=O)C2CC2)nc1,4.2%
